Among the test systems are SN12C renal; UO-31 renal; TK-10 renal; ACHN renal; CAKI-1 renal; A498 renal; CCRF-CEM leukemia; MOLT-4 leukemia; EKVX NSCLC; SR leukemia.
Experiment in all cases: NCI-60 one-dose screen, 48 h (100 = growth as untreated, 0 = no growth, -100 = all killed)
Conditions in all cases: 10 µM

Compounds without any hit were thinned out: in the full panel of roughly 83,000, 20% have a hit.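 Single-dose data. Exposure time 48 hours. Values below 10 considered active.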 A number with no mark means an inactive call. Activity calls are given as the source filed them.

`CN(C)c1ccc(/C=C/C=N/NC(=O)c2cc(O)c(O)c(O)c2)cc1`: the growth in the assay with SN12C renal is 105%; in the assay on UO-31 renal, 65.9%; with TK-10 renal, 101%; in the assay with ACHN renal, 76.8%; in the assay on CAKI-1 renal it was 93.4%; in the assay on A498 renal it was 88.1%. Also, the growth in the assay on CCRF-CEM leukemia is 16.1%; in the assay on MOLT-4 leukemia it was 48%.

Consider `N#CCCN1C/C(=C/c2ccccc2)C(=O)/C(=C/c2ccccc2)C1`, for which the growth in the assay with SN12C renal was 25.3%; with UO-31 renal, 51.6%; with TK-10 renal, 95.6%; in the assay with ACHN renal it was 8.94% (active); in the assay with CAKI-1 renal it was 19.1%; in the assay on A498 renal, 106%. Moreover, the growth in the assay on CCRF-CEM leukemia is -1.14% (active).

Turning to `COc1ccc(-c2nc3sc(-c4ccccc4)c(-c4ccccc4)n3c2/C=C/C(=O)c2ccccn2)cc1`, the growth with SN12C renal is 86.6%; in the assay with UO-31 renal, 66%; in the assay on TK-10 renal, 90.7%; in the assay with ACHN renal, 66.2%; in the assay on CAKI-1 renal, 87.1%; with A498 renal, 96.1%. In addition, the growth in the assay with CCRF-CEM leukemia was 52.4%; in the assay on MOLT-4 leukemia, 45.7%.

Take `CN(C)c1ccc(N=C2C=CC(=O)c3ccccc32)cc1`: the growth was 55.4% with SN12C renal; 48.8% in the assay with UO-31 renal; 111% in the assay with TK-10 renal; 79.5% with ACHN renal; 80.9% with CAKI-1 renal; 91.3% in the assay on A498 renal. For the same molecule, the growth in the assay with CCRF-CEM leukemia was 70.5%; in the assay with MOLT-4 leukemia, 77.6%.

Consider `Nc1nc(N)c(NC(=O)CNc2ccc(C(=O)O)cc2)c(N)n1`, for which the growth with SN12C renal was 97.1%; in the assay with UO-31 renal, 94.1%; in the assay on TK-10 renal, 108%; in the assay with ACHN renal, 115%; with CAKI-1 renal, 91.5%; in the assay with A498 renal, 101%. Besides, the growth is 98% in the assay on CCRF-CEM leukemia and 107% with MOLT-4 leukemia.

In the case of `CCOC(=O)C(NC(=O)C(Cl)Cl)C(O)c1ccccc1` (configuration not stated), the growth in the assay with EKVX NSCLC was 109%; with UO-31 renal, 97.6%; in the assay with TK-10 renal, 104%; in the assay with ACHN renal it was 107%; in the assay on A498 renal it was 99.2%; in the assay on CCRF-CEM leukemia, 150%. In addition, the values for the growth with MOLT-4 leukemia and in the assay with SR leukemia were 98.3% and 107%, respectively.

As to `N#Cc1ncc(Br)c(NC2CCCCCC2)n1`, the growth with SN12C renal is 93.5%; with UO-31 renal, 84.7%; with TK-10 renal, 134%; in the assay on ACHN renal, 100%; in the assay on CAKI-1 renal, 89.4%; with A498 renal it was 103%. Further, the growth in the assay with CCRF-CEM leukemia was 85%; in the assay on MOLT-4 leukemia, 86.8%; in the assay on SR leukemia it was 80.9%.

As to `Nc1nc(Nc2ccccc2)n[nH]1`, the growth in the assay with EKVX NSCLC was 95.8%; in the assay on UO-31 renal it was 82.3%; in the assay with TK-10 renal, 101%; with ACHN renal, 89.7%; in the assay on A498 renal it was 108%; with CCRF-CEM leukemia, 97.7%. Further, the growth with MOLT-4 leukemia is 106%; with SR leukemia, 102%.

In the case of `Cn1c([N+](=O)[O-])cnc1/C=C1\Oc2cc(Cl)ccc2C1=O`, the growth in the assay on SN12C renal was -15.1% (active); in the assay with UO-31 renal, -35.2% (active); in the assay on TK-10 renal, -24.4% (active); in the assay with ACHN renal, 6.42% (active); with CAKI-1 renal it was -21.1% (active); with A498 renal it was 57.4%. Also, the growth in the assay on CCRF-CEM leukemia is -0.667% (active).

In the case of `COc1ccc([N+](=O)[O-])c(C(=O)O)c1`, the growth was 99.9% in the assay on SN12C renal; 88% in the assay on UO-31 renal; 104% with TK-10 renal; 105% with ACHN renal; 95.7% in the assay with CAKI-1 renal; 85.6% in the assay on A498 renal. The growth in the assay with CCRF-CEM leukemia is 112%; with MOLT-4 leukemia, 74.4%.

Take `O=C(Nc1cccc(-n2cc(-c3ccncc3)c(-c3ccc(O)c(Cl)c3)n2)c1)Nc1cccc(C(F)(F)F)c1`: the growth in the assay with SN12C renal was 10.3%; in the assay with UO-31 renal it was -9.43% (active); in the assay on TK-10 renal it was -0.882% (active); in the assay on ACHN renal, 8.15% (active); with CAKI-1 renal, -14.5% (active); in the assay on A498 renal it was 76.6%. For the same molecule, the values for the growth with CCRF-CEM leukemia and in the assay on MOLT-4 leukemia were -0.796% (active) and -25% (active), respectively.

For `COc1ccc(-c2nn(-c3cccc(NC(=O)c4ccc(N5CCOCC5)c(C(F)(F)F)c4)c3)cc2-c2ccncc2)cc1Cl`, the growth was 85.2% in the assay on SN12C renal; 40.9% in the assay on UO-31 renal; 82.8% in the assay on TK-10 renal; 60.3% in the assay with ACHN renal; 47.9% with CAKI-1 renal; 60% in the assay on A498 renal. The growth in the assay on CCRF-CEM leukemia was 38.3%; in the assay on MOLT-4 leukemia, 42.1%.

For `c1ccc([I+]c2ccccc2)cc1`, the growth in the assay on SN12C renal is 96.7%; in the assay on UO-31 renal it was 45.9%; in the assay on TK-10 renal, 56.6%; in the assay on ACHN renal, 77.1%; with CAKI-1 renal, 37.3%; in the assay on A498 renal, 65%. Besides, the growth in the assay with CCRF-CEM leukemia is 51.5%; in the assay on MOLT-4 leukemia it was 62.9%.

Consider `CC1CC(=O)OC(C)C1` (configuration not stated), for which the growth is 109% with SN12C renal; 94.1% in the assay on UO-31 renal; 104% in the assay on TK-10 renal; 110% with ACHN renal; 93% in the assay on CAKI-1 renal; 96.1% in the assay with A498 renal. In the assay with CCRF-CEM leukemia, the growth is 101%.

For `CC(=O)n1c(-c2ccc(Cl)c(Cl)c2)cn(-c2ccc(Cl)cc2)c1=O`, the growth in the assay on EKVX NSCLC is 30.3%; in the assay with UO-31 renal, 3.31% (active); in the assay with TK-10 renal, 54.4%; in the assay with ACHN renal, 22.8%; in the assay with A498 renal, 4.91% (active); with CCRF-CEM leukemia it was -26.3% (active). For the same molecule, the growth in the assay with SR leukemia was 0.989% (active).

In the case of `CCOC(=O)C(CSC(c1ccccc1)(c1ccccc1)c1ccccc1)NC(=O)C(CSC(c1ccccc1)(c1ccccc1)c1ccccc1)NC(c1ccccc1)(c1ccccc1)c1ccccc1` (configuration not stated), the growth is 110% in the assay with SN12C renal; 94.8% in the assay with UO-31 renal; 118% in the assay with TK-10 renal; 104% in the assay with ACHN renal; 87% with CAKI-1 renal; 91.3% with A498 renal. In addition, the figures for the growth in the assay on CCRF-CEM leukemia and in the assay with MOLT-4 leukemia were 100% and 110%, respectively.

For the molecule `NC(=S)N=Nc1c(O)c2ccccc2c2ccccc12`, the growth was -88.7% (active) in the assay with SN12C renal; 42.5% with UO-31 renal; 116% in the assay on TK-10 renal; 60.7% in the assay with ACHN renal; 83.5% in the assay with CAKI-1 renal; 101% in the assay with A498 renal. In the assay on CCRF-CEM leukemia, the growth is 106%.

Values taken from PubChem BioAssay (NCI).
